In PubChem BioAssay:
Results filed as inconclusive are left out. Calls of active or inactive are those of the source.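 Rule for the calls, unless noted: active = GFP signal, as percent of the solvent control, above the screen mean plus 3 SD, about 149; inconclusive = no reading because the compound's own fluorescence upset strain identification; inactive = the rest.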

What was measured:
[1] = yeast TOR pathway RPL19A-GFP modulators, primary screen, cell-based, S. cerevisiae, multiplex flow cytometry (AID 1862; in the data active = percent of DMSO control GFP below about 86%;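 note: lower values mimic rapamycin by blocking the RPL19A rise seen in DMSO cells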); details: S. cerevisiae RPL19A-GFP strain, flow cytometry fluorescence, 3 h; at 10 µM; stronger effect = lower value
[2] = modulators of MEP2-GFP levels in yeast, primary screen, S. cerevisiae, multiplex flow cytometry (AID 1867;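 active = GFP response, as percent of the DMSO control, above the screen-wide mean plus 3 SD, about 139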;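 note: median GFP channel fluorescence of barcode-gated MEP2-GFP cells measured by flow cytometry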); details: S. cerevisiae MEP2-GFP strain, 3 h, at 10 µM, stronger effect = higher value, 100% means same as DMSO wells
[3] = modulators of CIT2-GFP expression in yeast, primary screen, S. cerevisiae, GFP fusion, multiplex flow cytometry (AID 1870;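 active = percent response above a set limit, the screen-wide mean plus 3 SD, cut at about 130% in these data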;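 note: barcoded CIT2-GFP strain pooled with four other GFP strains with rapamycin as positive control; median GFP fluorescence per well over plate mean of DMSO wells so 100% = DMSO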); details: 3 h, at 10 µM, stronger effect = higher value
[4] = modulators of LAP4-GFP expression in yeast, primary screen, S. cerevisiae, multiplex flow cytometry (AID 1873); details: 3 h, at 10 µM, stronger effect = higher value
[5] = modulators of AGP1-GFP expression in yeast TOR pathway, primary screen, cell-based, multiplex flow cytometry, S. cerevisiae (AID 1887;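 active = GFP signal above the screen-wide mean plus 3 SD, that is over about 124.5% of the solvent control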;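 note: AGP1-GFP fusion strain of S. cerevisiae within a five-strain barcoded multiplex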); details: 3 h, at 10 µM, stronger effect = higher value
[6] = inhibitors of CD8+ T cell-vesicle binding, pilot screen, LFA-1/ICAM-1 modulator project, MLPCN validation set, flow cytometry (AID 2523;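 active = response below a set limit, under 55% cells CD8-positive and vesicle-bound, and CD8 cells' 90th-percentile brightness under 279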;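 for vesicle binding response: mean PE anti-B7-1 fluorescence of CD8+ cells relative to row control; 100% = QL9-loaded vesicles with DMSO vehicle in the same plate row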); details: 2C mouse CD8+ T cells, at 7 µM, stronger effect = lower value; double positive events: measured here: CD8+/vesicle+ event percentage
[7] = molecular target: Integrin beta-1 (Homo sapiens) + Integrin alpha-4 (Homo sapiens) (UniProt P13612+P05556); assay: inhibition of HUTS-21 binding to VLA-4, pilot screen, VLA-4 allosteric modulator project, U937 cells, HUTS-21 mAb, flow cytometry, validation set (AID 2674;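 active = inhibition above 50%, about 3 SD of the validation set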;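 note: antibody binding induced by the VLA-4 ligand LDV present at three times its Kd; 0% = LDV ligand with antibody and no compound and 100% = antibody without LDV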); details: HUTS-21 LIBS mAb binding, at 6.7 µM, stronger effect = higher value, binding induced by LDV ligand
Integrin beta-1 (Homo sapiens) + Integrin alpha-4 (Homo sapiens), sequence (P05556 whole entry, looked up): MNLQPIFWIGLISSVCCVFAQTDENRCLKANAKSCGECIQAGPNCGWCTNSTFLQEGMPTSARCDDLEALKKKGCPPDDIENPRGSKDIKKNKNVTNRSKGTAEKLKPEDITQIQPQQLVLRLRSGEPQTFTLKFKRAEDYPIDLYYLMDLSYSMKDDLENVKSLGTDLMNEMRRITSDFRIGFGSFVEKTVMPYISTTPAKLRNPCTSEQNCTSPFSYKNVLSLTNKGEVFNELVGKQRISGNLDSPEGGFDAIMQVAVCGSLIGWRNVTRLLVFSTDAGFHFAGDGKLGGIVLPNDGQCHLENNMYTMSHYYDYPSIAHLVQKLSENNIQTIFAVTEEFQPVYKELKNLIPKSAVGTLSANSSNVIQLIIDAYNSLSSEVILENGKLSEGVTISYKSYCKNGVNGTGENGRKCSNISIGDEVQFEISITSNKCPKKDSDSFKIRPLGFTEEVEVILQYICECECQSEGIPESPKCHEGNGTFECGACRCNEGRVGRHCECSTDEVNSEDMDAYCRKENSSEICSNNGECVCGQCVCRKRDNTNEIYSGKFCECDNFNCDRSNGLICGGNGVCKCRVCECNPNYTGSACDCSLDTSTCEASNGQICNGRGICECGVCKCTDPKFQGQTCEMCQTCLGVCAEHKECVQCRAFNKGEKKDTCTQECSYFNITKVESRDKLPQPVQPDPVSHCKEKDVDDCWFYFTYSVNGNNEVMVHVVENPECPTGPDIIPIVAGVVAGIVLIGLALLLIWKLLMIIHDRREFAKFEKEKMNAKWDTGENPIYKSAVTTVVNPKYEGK
Integrin beta-1 (Homo sapiens) + Integrin alpha-4 (Homo sapiens), sequence (P13612 whole entry, looked up): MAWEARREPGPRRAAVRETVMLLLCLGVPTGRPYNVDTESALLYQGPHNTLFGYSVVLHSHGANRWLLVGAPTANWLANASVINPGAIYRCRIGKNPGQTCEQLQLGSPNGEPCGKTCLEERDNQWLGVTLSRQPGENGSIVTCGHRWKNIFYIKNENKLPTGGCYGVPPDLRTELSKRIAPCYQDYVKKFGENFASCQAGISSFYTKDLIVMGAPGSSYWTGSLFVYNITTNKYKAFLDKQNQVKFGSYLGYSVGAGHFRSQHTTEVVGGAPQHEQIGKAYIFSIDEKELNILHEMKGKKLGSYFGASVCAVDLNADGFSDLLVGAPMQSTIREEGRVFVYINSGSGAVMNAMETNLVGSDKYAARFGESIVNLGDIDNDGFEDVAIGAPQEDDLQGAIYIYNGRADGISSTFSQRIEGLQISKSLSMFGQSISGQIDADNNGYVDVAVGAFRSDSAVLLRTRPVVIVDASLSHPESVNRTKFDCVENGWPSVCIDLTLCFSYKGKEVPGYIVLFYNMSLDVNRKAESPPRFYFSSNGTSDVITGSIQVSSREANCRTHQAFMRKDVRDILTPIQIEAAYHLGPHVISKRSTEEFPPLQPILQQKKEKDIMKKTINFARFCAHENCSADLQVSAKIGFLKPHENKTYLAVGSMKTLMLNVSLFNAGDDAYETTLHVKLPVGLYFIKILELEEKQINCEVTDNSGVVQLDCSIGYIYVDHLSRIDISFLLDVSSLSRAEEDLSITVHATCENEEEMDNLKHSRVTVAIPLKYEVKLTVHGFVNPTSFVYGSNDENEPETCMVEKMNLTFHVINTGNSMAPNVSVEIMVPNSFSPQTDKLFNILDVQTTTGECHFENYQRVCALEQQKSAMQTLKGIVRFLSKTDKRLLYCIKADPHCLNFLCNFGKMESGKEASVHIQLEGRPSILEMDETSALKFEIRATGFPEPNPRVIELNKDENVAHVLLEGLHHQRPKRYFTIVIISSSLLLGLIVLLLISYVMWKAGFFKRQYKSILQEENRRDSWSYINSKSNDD

[8] = superoxide lowering in aged yeast cells, pilot screen, validation compound set (AID 2706;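 active = superoxide response below 65% of plate, a cut near 3 SD across the whole screen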;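 note: yeast exposed to compound for one week at 30 degrees C before staining; 100% = mean of all compound wells on the same plate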); details: S. cerevisiae aging, superoxide DHE fluorescence; at 10 µM; stronger effect = lower value
[9] = molecular target: Beta-adrenergic receptor kinase 1 (Homo sapiens) (UniProt P25098); assay: GRK2 binders displacing RNA aptamer, biochemical, validation, human GRK2, bead flow cytometry (AID 488806;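 active = aptamer binding inhibition above 30%, about 3 SD of noise from non-fluorescent compounds; inactive = inhibition at or below 30%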); details: bead-bound GRK2, FAM-aptamer displacement, at 10 µM, stronger effect = higher value
Beta-adrenergic receptor kinase 1 (Homo sapiens), sequence (P25098 whole entry, looked up): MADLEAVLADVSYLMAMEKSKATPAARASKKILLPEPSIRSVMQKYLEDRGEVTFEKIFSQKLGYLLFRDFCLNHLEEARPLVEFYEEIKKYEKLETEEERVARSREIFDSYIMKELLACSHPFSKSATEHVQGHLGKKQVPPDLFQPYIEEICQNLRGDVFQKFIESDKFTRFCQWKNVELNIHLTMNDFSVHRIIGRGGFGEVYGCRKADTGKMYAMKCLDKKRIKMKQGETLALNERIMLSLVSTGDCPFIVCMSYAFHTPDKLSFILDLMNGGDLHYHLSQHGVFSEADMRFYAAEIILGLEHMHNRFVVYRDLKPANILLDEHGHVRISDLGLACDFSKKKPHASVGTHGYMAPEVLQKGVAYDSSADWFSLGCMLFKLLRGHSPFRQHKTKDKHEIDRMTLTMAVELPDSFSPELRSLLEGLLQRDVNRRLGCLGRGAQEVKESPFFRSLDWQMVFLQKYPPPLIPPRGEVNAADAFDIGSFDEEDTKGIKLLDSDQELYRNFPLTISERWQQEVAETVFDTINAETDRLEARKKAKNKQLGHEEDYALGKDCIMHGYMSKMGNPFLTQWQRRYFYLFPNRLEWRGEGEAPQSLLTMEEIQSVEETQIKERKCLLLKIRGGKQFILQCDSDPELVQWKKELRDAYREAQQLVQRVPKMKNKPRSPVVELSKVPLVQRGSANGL

[10] = molecular target: Beta-2 adrenergic receptor (Homo sapiens) (UniProt P07550); assay: beta2AR agonists driving receptor internalization, pilot screen, cell-based, FAP fluorogen, flow cytometry, validation set (AID 504459;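 active = percent response above 42, roughly 3 SD of non-fluorescent test compounds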;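 note: agonist-driven loss of surface beta2AR via internalization measured by FAP dye flow cytometry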); details: Am2.2-beta2AR cells, FAP surface receptor flow cytometry; at 10 µM; stronger effect = higher value
Beta-2 adrenergic receptor (Homo sapiens), sequence (P07550 whole entry, looked up): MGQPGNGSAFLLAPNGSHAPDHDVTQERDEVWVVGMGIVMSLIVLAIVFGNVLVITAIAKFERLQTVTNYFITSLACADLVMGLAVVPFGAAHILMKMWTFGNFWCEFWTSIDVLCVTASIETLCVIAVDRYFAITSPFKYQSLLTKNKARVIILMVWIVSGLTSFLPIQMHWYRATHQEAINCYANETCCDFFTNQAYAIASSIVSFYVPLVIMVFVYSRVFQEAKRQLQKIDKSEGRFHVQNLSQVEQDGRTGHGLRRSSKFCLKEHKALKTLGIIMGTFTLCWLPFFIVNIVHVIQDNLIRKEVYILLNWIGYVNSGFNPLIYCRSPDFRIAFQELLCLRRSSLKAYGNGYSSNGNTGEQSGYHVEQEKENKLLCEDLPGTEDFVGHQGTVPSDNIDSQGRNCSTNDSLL

[11] = molecular target: AP-2 complex subunit beta (Homo sapiens) (UniProt P63010); assay: inhibitors of arrestin peptide binding to AP2, pilot screen, biochemical, validation set, GST-AP2 beads, flow cytometry (AID 504541;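 active = inhibition above 54%, about 3 SD of non-fluorescent compounds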;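 note: AP2 carries R879A mutation and is captured from E. coli lysate; bead-bound FITC arrestin peptide fluorescence measuring arrestin peptide binding to AP2; 0% = DMSO wells and 100% = excess unlabeled arrestin peptide control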); details: FITC arrestin peptide, at 10 µM, stronger effect = higher value, AP2 beta2 appendage fragment, R879A mutant
AP-2 complex subunit beta (Homo sapiens), sequence (P63010 whole entry, looked up, the tested form may be a part, one chain of several): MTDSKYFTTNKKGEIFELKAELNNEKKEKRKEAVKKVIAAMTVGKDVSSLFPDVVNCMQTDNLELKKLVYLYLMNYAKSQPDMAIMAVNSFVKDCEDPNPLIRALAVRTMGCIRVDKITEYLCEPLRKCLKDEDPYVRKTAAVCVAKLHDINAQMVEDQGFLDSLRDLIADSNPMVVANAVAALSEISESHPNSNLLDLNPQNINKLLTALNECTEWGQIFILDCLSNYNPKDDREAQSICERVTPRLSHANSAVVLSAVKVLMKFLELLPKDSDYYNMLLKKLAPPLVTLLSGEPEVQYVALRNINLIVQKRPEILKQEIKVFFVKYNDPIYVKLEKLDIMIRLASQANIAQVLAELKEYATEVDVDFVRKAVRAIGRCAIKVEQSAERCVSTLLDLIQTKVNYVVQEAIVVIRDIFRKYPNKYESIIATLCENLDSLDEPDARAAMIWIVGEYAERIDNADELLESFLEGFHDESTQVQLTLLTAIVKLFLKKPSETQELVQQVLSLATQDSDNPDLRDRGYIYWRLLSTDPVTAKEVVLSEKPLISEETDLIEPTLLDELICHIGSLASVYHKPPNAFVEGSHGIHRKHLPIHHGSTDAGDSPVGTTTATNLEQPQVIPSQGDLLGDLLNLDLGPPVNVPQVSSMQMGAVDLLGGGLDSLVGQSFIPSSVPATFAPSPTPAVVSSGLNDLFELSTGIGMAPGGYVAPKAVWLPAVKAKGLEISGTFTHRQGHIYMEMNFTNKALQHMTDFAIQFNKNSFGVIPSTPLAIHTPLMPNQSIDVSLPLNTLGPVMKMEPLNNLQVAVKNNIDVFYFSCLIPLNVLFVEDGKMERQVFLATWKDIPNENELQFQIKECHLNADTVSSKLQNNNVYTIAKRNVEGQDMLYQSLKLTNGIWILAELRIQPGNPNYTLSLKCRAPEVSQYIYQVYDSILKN

[12] = yeast V-ATPase proton transport modulators, S. cerevisiae, pHLuorin, HTS validation (AID 504600; in the data active = response above about 15%;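 note: plate controls were DMSO for no effect and reference compound for full effect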); details: S. cerevisiae pHLuorin cytosolic pH, at 10 µM, stronger effect = higher value
[13] = system: anti-desmoglein-3 scFv antibody binding to human DSG3; assay: inhibitors of anti-DSG3 scFv binding to DSG3, pilot screen, biochemical, validation compound set, bead-based, flow cytometry (AID 588368;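 active = binding below the plate cutoff, the plate median minus 3 SD, with a reading above zero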;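 note: signal is the median channel fluorescence of bead-bound GFP antibody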); details: Protein G beads, DSG3-Fc, scFv-GFP binding, at 10 µM, stronger effect = lower value
[14] = inhibitors of fungal efflux pumps CDR1, CDR2, MDR1, pilot screen, validation compound set, multiplex, phenotypic (AID 588506;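 active = efflux inhibition above 0.42, the validation set average plus 4 SD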;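 note: Nile Red retained in cells so higher fluorescence means more efflux inhibition; 0 = negative control wells and 1 = enniatin B 25 µM full block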); details: S. cerevisiae pump-expressing triplex, Nile Red efflux flow cytometry; at 10 µM; stronger effect = higher value; the pumps come from Candida albicans
[15] = molecular target: ATP-binding cassette sub-family B member 6 (Homo sapiens) (UniProt Q9NP58); assay: ABCB6 transporter inhibitors, pilot screen, K562-ABCB6 cells, flow cytometry, validation set (AID 588550;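 active = inhibition above the screen-wide mean plus 3 SD, about 51%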;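 note: 0% = DMSO wells and 100% = benzethonium chloride 70 µM positive control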); details: K562-ABCB6 porphyrin accumulation, 1 h, at 10 µM, stronger effect = higher value
ATP-binding cassette sub-family B member 6 (Homo sapiens), sequence (Q9NP58 whole entry, looked up): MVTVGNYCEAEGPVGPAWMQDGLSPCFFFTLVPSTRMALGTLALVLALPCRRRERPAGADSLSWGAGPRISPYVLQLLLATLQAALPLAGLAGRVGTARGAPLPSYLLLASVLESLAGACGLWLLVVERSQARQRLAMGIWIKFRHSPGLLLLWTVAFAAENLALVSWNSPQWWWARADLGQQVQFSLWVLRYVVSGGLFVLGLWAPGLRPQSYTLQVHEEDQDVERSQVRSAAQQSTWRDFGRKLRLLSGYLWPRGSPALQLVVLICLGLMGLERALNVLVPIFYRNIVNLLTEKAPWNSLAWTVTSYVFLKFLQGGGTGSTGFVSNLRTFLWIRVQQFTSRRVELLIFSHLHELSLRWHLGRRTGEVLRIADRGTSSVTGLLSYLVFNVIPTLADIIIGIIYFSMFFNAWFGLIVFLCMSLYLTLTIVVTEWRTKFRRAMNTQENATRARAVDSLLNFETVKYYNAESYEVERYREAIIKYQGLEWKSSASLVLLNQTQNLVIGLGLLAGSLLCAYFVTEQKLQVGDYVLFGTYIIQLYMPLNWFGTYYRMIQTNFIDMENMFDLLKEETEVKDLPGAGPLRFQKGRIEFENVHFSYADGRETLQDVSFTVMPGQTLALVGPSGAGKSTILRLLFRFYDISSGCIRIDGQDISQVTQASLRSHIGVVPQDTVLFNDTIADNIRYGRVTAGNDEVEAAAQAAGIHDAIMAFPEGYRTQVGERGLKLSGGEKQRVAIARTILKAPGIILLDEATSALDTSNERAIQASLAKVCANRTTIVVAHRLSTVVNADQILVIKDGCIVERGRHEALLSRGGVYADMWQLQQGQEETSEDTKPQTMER

[16] = promoters of myeloid differentiation in arrested cells, primary screen, cell-based, GFP/MAC1 double positive, flow cytometry, validation set (AID 588685;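 active = differentiation response of at least 50%, scaled between solvent and reference control, from cells with both markers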;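 note: compound exposure lasts four days before antibody staining and flow analysis; 0% = DMSO wells and 100% = 5 µM fulvestrant positive control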); details: ER-HoxA9 marrow cells, stronger effect = higher value, normalized: vehicle 0, fulvestrant 100

SMILES | percent of DMSO control GFP [1] | GFP response vs DMSO [2] | percent response of DMSO control [3] | GFP response vs DMSO [4] | GFP response, % of DMSO [5] | double positive events [6] [%] | vesicle binding response [6] | inhibition [7] | superoxide response (% of plate) [8] | aptamer binding inhibition [9] | response [10] | inhibition [11] | response [12] | binding (% of control) [13] | efflux inhibition (fraction of control) [14] | inhibition [15] | differentiation response [16]
CSc1cccc(NC(=O)/C=C/c2ccccc2)c1 | 91.3% (inactive) | 90.5% (inactive) | 88.6% (inactive) | 83.1% (inactive) | 80.5% (inactive) | 62.5 | 219% (inactive) | 15.2% (inactive) | 114% (inactive) | 1% (inactive) | 1.66% (inactive) | 7.39% (inactive) | 1.17% (inactive) | 104% (inactive) | -0.38 (inactive) | 10% (inactive) | 9.01% (inactive)
CC12CCC(C(=O)NCc3ccccn3)(OC1=O)C2(C)C (stereo unspecified) | 102% (inactive) | 103% (inactive) | 103% (inactive) | 98% (inactive) | 103% (inactive) | 61.8 | 167% (inactive) | 1.59% (inactive) | 92.4% (inactive) | 0% (inactive) | -3.72% (inactive) | 6.09% (inactive) | -2.31% (inactive) | 104% (inactive) | -0.24 (inactive) | 33% (inactive) | 5.67% (inactive)
CC1CCCC(C)N1NC(=O)c1ccc(Cl)c(S(N)(=O)=O)c1 (stereo unspecified) | 88% (inactive) | 126% (inactive) | 91.3% (inactive) | 85.8% (inactive) | 96.3% (inactive) | 65.1 | 128% (inactive) | -3.24% (inactive) | 98.3% (inactive) | 3% (inactive) | -7.28% (inactive) | -5.07% (inactive) | -0.52% (inactive) | 101% (inactive) | 0.09 (inactive) | 10% (inactive) | -0.82% (inactive)
COc1ccc2[nH]c(CN3CCN(CC(C)C)C(CCO)C3)c(C)c2c1 (stereo unspecified) | 98.8% (inactive) | 105% (inactive) | 94.8% (inactive) | 105% (inactive) | 98% (inactive) | 61.7 | 231% (inactive) | -3.16% (inactive) | 95.8% (inactive) | 3% (inactive) | -3.42% (inactive) | -1.65% (inactive) | 2.28% (inactive) | 97.4% (inactive) | -0.06 (inactive) | 6% (inactive) | -4% (inactive)
COc1ccc(C2C3=C(CC(C)(C)CC3=O)N(C)C3=C2C(=O)CC(C)(C)C3)cc1 | 101% (inactive) | 99.6% (inactive) | 88% (inactive) | 110% (inactive) | 118% (inactive) | 62.6 | 173% (inactive) | 4.84% (inactive) | 104% (inactive) | 5% (inactive) | -20.5% (inactive) | 2.92% (inactive) | -12.8% (inactive) | 100% (inactive) | -0.09 (inactive) | 3% (inactive) | 3.88% (inactive)
CC(C)N(C(=O)Cc1ccccc1[N+](=O)[O-])C(C)C | 104% (inactive) | 96.3% (inactive) | 102% (inactive) | 92.2% (inactive) | 104% (inactive) | 60.4 | 240% (inactive) | 3.67% (inactive) | 104% (inactive) | 2% (inactive) | -2.55% (inactive) | -8.88% (inactive) | 1.74% (inactive) | 103% (inactive) | -0.13 (inactive) | 5% (inactive) | -26.4% (inactive)
C=C1C2(C(=O)Nc3ccc(SC(F)F)cc3)CCC(C2)C1(C)C (stereo unspecified) | 103% (inactive) | 99.3% (inactive) | 105% (inactive) | 96% (inactive) | 100% (inactive) | 66.3 | 1190% (inactive) | 1.62% (inactive) | 82.1% (inactive) | 1% (inactive) | -6.87% (inactive) | -6.22% (inactive) | 1.62% (inactive) | 101% (inactive) | -0.29 (inactive) | 7% (inactive) | 2.2% (inactive)
CS(=O)(=O)Nc1ccc([N+](=O)[O-])cc1Oc1ccccc1 | 95.5% (inactive) | 97.6% (inactive) | 96.4% (inactive) | 115% (inactive) | 115% (inactive) | 62.2 | 188% (inactive) | -8.78% (inactive) | 106% (inactive) | 3% (inactive) | -35% (inactive) | -2.11% (inactive) | 2.46% (inactive) | 106% (inactive) | -0.09 (inactive) | 5% (inactive) | -8.93% (inactive)
CC(=O)C1=C(O)C(=O)OC1c1ccc(C)cc1 (stereo unspecified) | 97.1% (inactive) | 119% (inactive) | 91% (inactive) | 132% (inactive) | 106% (inactive) | 61 | 147% (inactive) | 17.3% (inactive) | 103% (inactive) | 2% (inactive) | -1.67% (inactive) | 21.9% (inactive) | -0.38% (inactive) | 101% (inactive) | -0.06 (inactive) | 7% (inactive) | 5.6% (inactive)
CC[N+]1(CC)CC2=Cc3ccccc3CC2C1 (stereo unspecified) | 91.5% (inactive) | 121% (inactive) | 93.9% (inactive) | 80.3% (inactive) | 88.9% (inactive) | 64.8 | 178% (inactive) | 13.2% (inactive) | 90.8% (inactive) | 2% (inactive) | 0.79% (inactive) | 43.9% (inactive) | -6.57% (inactive) | 99% (inactive) | 0.3 (inactive) | 13% (inactive) | 0% (inactive)
CC1=CC(=O)c2ccccc2C1=O | 101% (inactive) | 104% (inactive) | 94.5% (inactive) | 94.8% (inactive) | 91.1% (inactive) | 60.8 | 105% (inactive) | -5.11% (inactive) | 108% (inactive) | 1% (inactive) | 22.2% (inactive) | -9.12% (inactive) | 1.78% (inactive) | 102% (inactive) | -0.21 (inactive) | 1% (inactive) | 14.4% (inactive)
CC(C)C1CC(CCNCc2ccc(N(C)C)cc2)(c2ccccc2)CCO1 (stereo unspecified) | 95.2% (inactive) | 105% (inactive) | 118% (inactive) | 76.5% (inactive) | 87.7% (inactive) | 58.6 | 200% (inactive) | 9.37% (inactive) | 112% (inactive) | -4% (inactive) | 3.92% (inactive) | -7.09% (inactive) | 0.42% (inactive) | 111% (inactive) | -0.09 (inactive) | 8% (inactive) | -1.64% (inactive)
CC(C)C12CN3CC(C(C)C)(CN(C1)C31C(=O)Nc3ccccc31)C2=O (stereo unspecified) | 106% (inactive) | 98.7% (inactive) | 99.7% (inactive) | 101% (inactive) | 98% (inactive) | 66.4 | 190% (inactive) | 1.59% (inactive) | 110% (inactive) | 3% (inactive) | 9.28% (inactive) | -3.03% (inactive) | -0.51% (inactive) | 103% (inactive) | 0 (inactive) | 8% (inactive) | -11.9% (inactive)
CCN(CC)C(=O)N1CCN(C)CC1 | 101% (inactive) | 106% (inactive) | 101% (inactive) | 101% (inactive) | 108% (inactive) | 63.6 | 158% (inactive) | -3.77% (inactive) | 104% (inactive) | -1% (inactive) | -0.51% (inactive) | 7.6% (inactive) | 0.18% (inactive) | 103% (inactive) | 0.72 (active) | 9% (inactive) | -13.3% (inactive)
O=C(NC(=S)Nc1nc(-c2ccccc2)cs1)c1ccco1 | 90.9% (inactive) | 132% (inactive) | 102% (inactive) | 85.3% (inactive) | 87.3% (inactive) | 55.7 | 164% (inactive) | 1.61% (inactive) | 110% (inactive) | 3% (inactive) | -23.9% (inactive) | 16.9% (inactive) | -1.38% (inactive) | 102% (inactive) | 0.12 (inactive) | 7% (inactive) | 5.73% (inactive)
CC(=O)CCc1c(C)c2cccc(C)c2[nH]c1=O | 104% (inactive) | 99.6% (inactive) | 103% (inactive) | 97.4% (inactive) | 98.8% (inactive) | 56.4 | 269% (inactive) | -9.98% (inactive) | 105% (inactive) | 1% (inactive) | -3.42% (inactive) | -3.21% (inactive) | -0.84% (inactive) | 95.5% (inactive) | -0.03 (inactive) | 9% (inactive) | -18.4% (inactive)
O=C1CCCN1C(=O)CCC(=O)N1CCCC1=O | 107% (inactive) | 95.1% (inactive) | 109% (inactive) | 87.4% (inactive) | 106% (inactive) | 62.6 | 235% (inactive) | -11.9% (inactive) | 96.9% (inactive) | 0% (inactive) | -7.65% (inactive) | -9.79% (inactive) | -1.12% (inactive) | 95.6% (inactive) | -0.1 (inactive) | -2% (inactive) | 2.2% (inactive)
Cc1ccccc1C(=O)Oc1ccc(Sc2ccc(O)cc2)cc1 | 103% (inactive) | 99.3% (inactive) | 100% (inactive) | 113% (inactive) | 100% (inactive) | 62.4 | 255% (inactive) | 0.58% (inactive) | 94.1% (inactive) | 0% (inactive) | -4.72% (inactive) | -5.67% (inactive) | 1.54% (inactive) | 97.6% (inactive) | 0.02 (inactive) | -7% (inactive) | -1.71% (inactive)
